ROMK primary = modulates human ROMK potassium channel activity. 2% of 130,000 active. P48048. Tet-inducible ROMK, thallium flux fluorescence; actives lie on both sides. B-score at 10 µM;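 active = signal ratio slope over the read window, or its plate-corrected B-score, at least 3 SD from the plate mean, either direction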;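 also: B-score of the F/F0 ratio slope over 7 to 12 s after thallium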
Target sequence (P48048 whole entry, looked up): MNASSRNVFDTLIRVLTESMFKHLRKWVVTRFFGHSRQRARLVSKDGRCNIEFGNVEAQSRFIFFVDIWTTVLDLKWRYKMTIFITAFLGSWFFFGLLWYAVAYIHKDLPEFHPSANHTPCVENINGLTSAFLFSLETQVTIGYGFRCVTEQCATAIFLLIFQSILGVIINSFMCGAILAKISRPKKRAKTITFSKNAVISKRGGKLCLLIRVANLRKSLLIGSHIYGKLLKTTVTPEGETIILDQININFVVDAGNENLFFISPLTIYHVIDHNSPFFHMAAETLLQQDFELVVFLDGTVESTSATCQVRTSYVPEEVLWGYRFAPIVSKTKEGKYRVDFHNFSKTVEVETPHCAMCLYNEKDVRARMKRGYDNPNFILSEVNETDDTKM
Efa HMGR inh = E. faecalis class II HMG-CoA reductase inhibition | 0.41% of 190,000 active | purified E. faecalis HMGR, NADPH absorbance 340 nm kinetic | inhibition, % at 10 µM;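 active = inhibition above a set limit, the median over all tested compounds plus 3 SD, cut at about 9.5% in these data; inconclusive = no clear call, values can overlap the other calls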;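 also: enzyme runs in reverse so mevalonate oxidation gives rising NADPH absorbance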
TNF death inh = TNF-alpha cell death inhibition in Jurkat FADD-/- cells; Jurkat FADD-/- TNF necroptosis rescue, ATP luminescence, 24 h; 0 = TNF only, 100 = no-TNF cells; activation (protection from cell death), % at 10 µM; 0.068% of 220,000 active; AID 463075;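 active = activation, meaning protection from cell death, of at least 50% relative to plate controls; inactive = activation below 50%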;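 also: necroptosis triggered by 40 ng/mL TNF-alpha added together with compound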
L929 necroptosis = L929 zVAD cell death inhibition | 0.38% of 220,000 active | viability rescue, % at 10 µM | L929 zVAD necroptosis rescue, ATP luminescence, 24 h; with zVAD 60 µM;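 active = activation, scaled between plate controls, above about 75%, limit read from the data; inactive = activation under that limit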
14-3-3 Bad PPI = disrupts binding of bovine 14-3-3 zeta to phospho-Bad peptide; 0.71% of 220,000 active; AID 781; inhibition, % at 21.7 µM; TR-FRET 14-3-3zeta/Dy647-pBad peptide displacement, 1 h;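 active = inhibition above about 70%, limit read from the data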
m-calpain inh = calpain II (pig) inhibition; purified calpain II, fluorogenic peptide substrate, 30 min; inhibition, % at 16 µM; 0.37% of 220,000 active; AID 1236;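 active = inhibition above about 50%, limit read from the data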
ROMK retest = human ROMK channel modulation, retest confirmation. shares compounds with ROMK primary. ROMK thallium flux, fluorescence ratio; active compounds read low. normalized thallium flux (F/F0 slope) at 10 µM. 54% of 3,000 active. AID 1917;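 active = Flux at 10 µM at least 3 SD below or above vehicle control mean in one or both replicates; inconclusive = no clear call, values can overlap the other calls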
Hits are given with their value; - = inactive; ? = inconclusive; . = not tested or not shown. In the library only some 3% were active in any assay of this set; here they are far more common.

SMILES	ROMK primary	Efa HMGR inh	TNF death inh	L929 necroptosis	14-3-3 Bad PPI	m-calpain inh	ROMK retest
CCOC(=O)C1(CCc2ccccc2)CCN(Cc2c(O)cccc2OC)CC1	-2.79	-	-	-	-	-	0.0547
CCn1c(/C=C/Nc2ccccc2)[n+](CC)c2cc(Cl)c(Cl)cc21	-3.87	-	-	-	-	-	0.0443
Cn1nc(C(=O)N2CCN(C(c3ccccc3)c3ccccc3)CC2)c2ccccc2c1=O	.	.	-	-	-	-	0.06
Cc1ccc(-n2nnnc2SCC(=O)NC(C(=O)O)(c2ccccc2)c2ccccc2)cc1C	-	-	-	-	-	-	.
O=C(N/N=C/c1ccc(Cl)cc1)c1n[nH]c2c1CCCC2	.	.	-	-	-	-	.
CCOC(=O)CCc1nc2ccccc2[nH]1	-	-	-	-	-	-	.
COc1cc(/C=C/C(=O)O)cc(S(=O)(=O)NCCO)c1OC	.	-	-	-	-	-	.
CCOC(=O)C(C)Sc1nnc(Cn2c(=O)sc3ccccc32)n1-c1ccccc1 (centres undefined)	.	-	-	-	-	-	?
Cc1ccoc1C(=O)NCCNc1ccc(Cl)cc1[N+](=O)[O-]	-	-	-	-	-	-	.
O=C(Oc1coc(CSc2ncccn2)cc1=O)c1ccccc1[N+](=O)[O-]	-	-	-	-	-	-	-
COC(=O)C1=C(C)N(Cc2ccco2)C(=O)/C1=C\c1ccc(N(C)C)cc1	-	-	-	-	-	-	.
CC(C)(C)N(Cc1ccccc1)C(=O)c1ccc(Br)o1	-	-	-	-	-	-	.
CC(=O)C1=C(c2ccc(Br)cc2)C(=O)c2ccccc2C1=O	-4.7	-	-	-	-	-	0.052
C1CCN(c2nc(N3CCCCC3)nc(N3CCNCC3)n2)CC1	-3	-	-	-	-	-	0.067
c1ccc(CCNc2nc(-c3ccccn3)nc3ccccc23)cc1	.	.	-	-	-	-	?
Cc1nn(-c2ccccc2)c(Cl)c1/C=N/NC(=O)c1cccc(S(=O)(=O)N2CCCC2)c1	.	-	-	-	-	-	.
COc1cc(NC(=O)COc2ccc(-n3ccnc3)cc2)cc(OC)c1	-	-	-	-	-	-	.
CCOC(=O)c1c(C)n(C)c2ccc(OCC(O)CN(CC)CC)cc12 (centres undefined)	.	-	-	-	-	-	.
O=c1[nH]c(CN2CCN(c3ccc(O)cc3)CC2)nc2scc(-c3ccc(Cl)cc3)c12	-	-	-	-	-	-	.
O=P(OC1CCCCC1)(OC1CCCCC1)C(Nc1ccccc1)c1cccnc1 (centres undefined)	.	.	-	-	-	-	?
CCC(C)(C)C1CCc2c(sc(NC(=O)c3ccccc3C(=O)O)c2C#N)C1 (centres undefined)	.	.	-	-	-	-	0.106
CCN(CC)Cc1c(O)ccc2c([N+](=O)[O-])c(C)n(-c3ccc(OC)cc3)c12	-4.79	-	-	-	-	-	?
COc1cc(/C=C2\SC(=S)N(NS(=O)(=O)c3ccccc3)C2=O)ccc1O	.	.	-	-	-	-	0.0412
N#Cc1nc(N2CCCC2)nc(N2CCCC2)n1	-3.4	-	-	-	-	-	0.063
CCOC(=O)c1oc2nc3c(cc2c1N)COC(C)(C)C3	3.5	-	-	-	-	-	-
Cc1cccc(OCCn2c(S(=O)(=O)O)nc3ccccc32)c1	.	-	-	-	-	-	.
CCCCN(C)S(=O)(=O)c1ccc(C(=O)Nc2nnc(-c3ccco3)o2)cc1	3.19	-	-	-	-	-	-
Cc1cc(-c2csc(NC(=O)c3cc4ccccc4o3)n2)c(C)n1C	.	-	-	-	-	-	?
COCC(=O)O[C@]1(CCN(C)CCCc2nc3ccccc3[nH]2)CCc2cc(F)ccc2[C@@H]1C(C)C	.	.	-	-	-	-	0.0606

From PubChem
